The list is not random: actives were taken first. Their share in the collection is about 19%.
HepG2 viability = kills HepG2 cells in TGF-b inhibitor counter-screen | actives 0.76% (n = 410,000) | HepG2 CAGA-GFP viability, ATP luminescence, 18 h | Potency, µM (doses to about 46.1 µM), hits mostly cytotoxic
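HepG2 CAGA-GFP cells (1000/well, DMEM with 1% FBS) received compound, then TGF-beta at 500 pg/mL final, and were incubated 18 hours at 37 degrees C. Viability was read by CellTiter-Glo luminescence. Media-only wells were set as complete cell-killing and DMSO as no toxicity.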
TGFb inhibitor = inhibitors of TGF-b signaling; HepG2 CAGA-GFP TGF-b/SMAD3 reporter, GFP fluorescence, 18 h; TGF-beta stimulated, 500 pg/mL final; Potency, µM (highest dose often 46.1 µM), most hits filed as inhibitors; actives 1.2% (n = 410,000); AID 588855; note: nearly all actives have a fitted effect of over 65% in size
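HEPG2 CAGA-GFP cells (1000/well, DMEM with 1% FBS) were pre-incubated 2 h at 37 degrees C, given compound by pin tool, then stimulated with TGF-beta at 500 pg/mL final for 18 h before per-cell GFP fluorescence imaging.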
DT40 TDP1 no CPT = qHTS for Inhibitors of human tyrosyl-DNA phosphodiesterase 1 (TDP1): qHTS in cells in absence of CPT; DT40 Tdp1-/- hTDP1 cells, no CPT, ATP luminescence, 48 h; Potency, µM (top dose mostly 46.2 µM), actives largely listed as inhibitors; actives 15% (n = 420,000); AID 686978, 2013; note: nearly all actives have a fitted effect of over 55% in size
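Growth of hTDP1-complemented DT40 Tdp1-knockout cells is measured by ATP luminescence after at least 48 hr compound exposure at 37 °C, with DMSO substituting for the 20 nM CPT used in the parallel screen.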
TDP1 block = blocks human tyrosyl-DNA phosphodiesterase 1; recombinant TDP1, AlphaScreen DNA substrate cleavage; Potency, µM (top dose mostly 130 µM), actives largely listed as inhibitors; actives 0.28% (n = 350,000); AID 485290; note: nearly all actives have a fitted effect of over 40% in size
Target sequence (Q9NUW8 whole entry, looked up): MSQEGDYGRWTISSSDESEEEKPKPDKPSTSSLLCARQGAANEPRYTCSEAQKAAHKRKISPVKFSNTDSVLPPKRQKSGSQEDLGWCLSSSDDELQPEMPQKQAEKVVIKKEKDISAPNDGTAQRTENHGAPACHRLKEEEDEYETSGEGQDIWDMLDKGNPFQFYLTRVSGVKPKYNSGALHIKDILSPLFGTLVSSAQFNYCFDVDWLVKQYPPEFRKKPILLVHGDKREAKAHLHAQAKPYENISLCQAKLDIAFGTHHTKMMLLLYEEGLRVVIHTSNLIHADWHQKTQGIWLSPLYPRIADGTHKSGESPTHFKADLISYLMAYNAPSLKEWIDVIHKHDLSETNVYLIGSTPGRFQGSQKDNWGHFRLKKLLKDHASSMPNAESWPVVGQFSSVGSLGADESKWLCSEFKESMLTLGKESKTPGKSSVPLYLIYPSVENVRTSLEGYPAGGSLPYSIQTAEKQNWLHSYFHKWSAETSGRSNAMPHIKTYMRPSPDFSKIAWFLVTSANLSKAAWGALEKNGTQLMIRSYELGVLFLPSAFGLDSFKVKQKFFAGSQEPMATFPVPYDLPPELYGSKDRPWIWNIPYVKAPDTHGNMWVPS
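E. coli-derived human Tdp1, 1 nM final. Cpd preinc 15 min RT; substrate 15 nM final, 5 min RT; AS bead mix 10 ug/ml final, 10 min RT. Signal loss = tyrosine-FITC cleavage. No-enzyme wells = max signal.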
IL1B secr inh = inflammasome signaling inhibition, IL-1 beta readout; activity change, % at 57.5 µM; actives 4.7% (n = 360,000); AID 743279; THP-1 LPS/ATP IL-1B secretion, AlphaLISA, 16 h; hits give low values; in the data active = activity change below about -50%; inconclusive = mostly about -30% to -49%
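THP-1 cells pretreated 1 hr with compounds (up to 57.5 uM final), then stimulated with LPS (250 ng/mL final) plus ATP (1.25 mM final); secreted IL-1B measured by AlphaLISA after 16 hr, decreased signal indicating inhibition.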
TDP1 cell CPT = growth inhibition of DT40 Tdp1-/-;hTDP1 cells with camptothecin (screen for TDP1 inhibitors); chicken DT40 Tdp1-/-;hTDP1 cells + 20 nM CPT, ATP luminescence, 48 h; Potency, µM (series often up to 46.2 µM), usual class: inhibitors; actives 12% (n = 420,000); AID 686979; note: nearly all actives have a fitted effect of over 55% in size
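Chicken DT40 Tdp1-/- cells complemented with human TDP1, 400 cells/well, exposed to compounds plus 20 nM camptothecin for at least 48 h at 37 C; viability read as ATP content by CellTiter-Glo luminescence.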
Hits are given with their value; . = inactive; ? = inconclusive; / = no result given; [ ] = dose if it differs, or a comment. Unless noted, calls come from the whole dose curve; as a rule, active = well fitted curve in the direction sought with a large enough effect; inconclusive = small, poorly fitted or top-dose-only effect, or another doubt; inactive = no such curve, though single readings can be large; an effect the other way counts as inactive or inconclusive.

SMILES	HepG2 viability	TGFb inhibitor	DT40 TDP1 no CPT	TDP1 block	IL1B secr inh	TDP1 cell CPT
COc1ccc(Nc2nc(=O)c3cc([N+](=O)[O-])ccc3s2)cc1	4µM	.	.	/	.	.
CCOC(=O)c1ccc(NC(=S)NCCC2=CCCCC2)cc1	.	?	21µM	.	.	29µM
O=C(Nc1ccccc1)OC[C@@H]1C=CS(=O)(=O)N1Cc1ccc(Br)cc1	.	.	?	/	-68	?
COc1ccc(SC[C@H](Cc2ccccc2)N2CC[C@@H](O)CCC2=O)cc1	.	.	?	.	.	?
COc1cccc(N2CCN(C(=S)Nc3cccc(C)c3)CC2)c1	.	.	.	.	.	?
Cc1ccccc1-c1noc(-c2ccc(N3CCN(c4ccccc4)CC3)c([N+](=O)[O-])c2)n1	.	.	?	.	/	?
CN(Cc1ccccc1)C(=O)c1ccc(Cl)c([N+](=O)[O-])c1	.	.	?	.	-89.9	?
N/C(=N\c1nc(CSc2ccccn2)cc(=O)[nH]1)Nc1ccc(Cl)cc1Cl	.	.	?	.	.	?
O=S(=O)(c1ccc(Cl)cc1)N1CCCC1c1nc(-c2cccc(Cl)c2)no1 (stereo not drawn)	.	.	?	.	.	23µM
CC1CCN(C(=O)C(C)NCc2ccc(F)cc2)CC1 (stereo not drawn)	.	.	21µM	/	.	?
CCn1c(=N)n(CC(=O)c2ccc(Cl)c(Cl)c2)c2ccccc21	.	?	21µM	/	-73	26µM
O=C(CSCc1ccccc1)NNc1c(F)c(F)cc(F)c1F	.	.	.	/	.	.
Cc1ccc(S(=O)(=O)/N=C(/Nc2ccc(F)cc2F)c2ccccc2)cc1	.	.	.	.	.	.
O=[N+]([O-])c1ccc(N2CCN(C(=S)c3cccc([N+](=O)[O-])c3)CC2)cc1	.	.	20.6µM	.	.	14.6µM
CCCOc1ccc(-c2nn(-c3ccccc3)cc2C2NC(=O)NC(C)=C2C(=O)OC(C)C)cc1 (stereo not drawn)	.	?	?	/	/	?
CC(C)=C(NC(=O)c1ccccc1Cl)C(=O)NCCc1nc2ccccc2[nH]1	.	.	.	/	.	.
Cc1ccc(NC(/C=C/N(C)C)=C/C(=O)C(F)(F)F)c(C)c1	.	20µM	16µM	.	.	16µM
COc1cc(C(=O)NNC(=O)/C=C/c2ccccc2)cc(OC)c1OC	.	.	.	.	-74	.
O=C(OCc1cncs1)c1cccs1	.	.	.	.	?	.
O=C(O)c1ccc(S(=O)(=O)NCC2CCCCC2)cc1	.	.	.	/	.	.
O=C(c1cc(Cl)cc(Cl)c1)N1CCN(c2cc(C(F)(F)F)nc3ccccc23)CC1	.	.	12µM	.	.	21µM
CNc1nc(Nc2ccc(C)cc2C)c2sccc2n1	.	?	16µM	/	.	13µM
COc1ccc(C2c3c(-c4ccccc4)n[nH]c3C(=O)N2c2ccc(C(=O)O)cc2)cc1 (stereo not drawn)	.	.	.	.	.	.
COc1cccc(C(=O)Nc2ccc(C(=O)OCc3cc(=O)n4nc(C5CC5)sc4n3)cc2)c1	.	.	.	.	/	.
CCOC(=O)C1CCN(CC(O)COC(CC)c2ccccc2)CC1 (stereo not drawn)	.	.	.	.	.	.
SMILES	HepG2 viability	TGFb inhibitor	DT40 TDP1 no CPT	TDP1 block	IL1B secr inh	TDP1 cell CPT
COCC(=O)Nc1cc(C(=O)N2CCCC2c2nccs2)c2c(c1)nc(-c1ccncc1)n2C (stereo not drawn)	/	/	.	/	/	.
CCOC(=O)c1sc2ccc(S(=O)(=O)N3CCOCC3)cc2c1N	.	.	.	.	.	?
Cc1cc2nc(-c3ccccc3)c(Cc3ccsc3)n2c(C)c1Br	/	/	15µM	/	.	15µM
COc1ccc(CS(=O)(=O)CC(C)(O)c2ccc(Cl)cc2)cc1 (stereo not drawn)	.	?	.	/	.	.
CCN1CCC2(CC1)N=C(c1ccc(F)cc1)C(=S)N2C(=O)c1ccc(C(C)(C)C)cc1	.	.	.	.	.	?
Cc1ccc(S(=O)(=O)N(C)c2ccc(C(=O)N3CCCCC3)cc2)cc1	.	?	?	.	.	9.2µM
CCCCCn1c(=O)[nH]c2cc(C(=O)N3CCN(CC)CC3)ccc2c1=O	.	.	.	.	.	.
COc1ccc2[nH]c3c(c2c1)CCN1C(=O)C(CC(=O)NCc2ccco2)C[C@H](C(=O)N2CCOCC2)[C@@]31C (stereo partly drawn)	.	.	.	.	.	.
O=C1SC(SCc2ccccc2)=N/C1=C\c1ccc(C(=O)O)cc1	.	.	.	/	-58.4	.
O=C(NNC(=O)c1cc(Cl)ccc1O)c1ccc(NS(=O)(=O)c2cccs2)cc1	.	.	.	/	.	.
Cn1cnnc1SCC(=O)Nc1ccc2ccccc2c1	.	.	.	.	.	.
COc1cc(CCCN2C(=S)NC[C@H]2Cc2ccc(O)cc2)cc(OC)c1OC	.	?	15µM	.	.	?
CCN1CCN(c2ccc(S(=O)(=O)N3CCCCC3)cc2NC(=O)/C=C/c2cc(OC)ccc2OC)CC1	.	.	?	.	-98	16µM
CCCNC(=O)N1N=C(c2ccc(N)cc2)c2cc3c(cc2C1C)OCO3 (stereo not drawn)	/	/	/	.	/	/
C=CCC[C@H](Cc1ccc(F)cc1)C(=O)OC[C@H](C)NC(=O)[C@H](CC=C)CC(=O)NCCO	.	.	?	.	.	?
CN(C)c1ccc(NC(=O)C2CCCN(S(=O)(=O)c3ccccc3)C2)cc1 (stereo not drawn)	.	.	23µM	.	.	15µM
CCN(c1ccccc1)S(=O)(=O)c1ccc(OCc2c(C)noc2C)cc1	.	.	.	.	.	.
CCCCN(C)C(=O)CN1C(=O)CCn2nc(-c3cn(C)c4ccccc34)cc21	.	?	.	.	/	?
Cc1ccc(NC(=O)c2ccccc2OCC(=O)Nc2ccccc2F)cc1S(=O)(=O)N(C)C	.	.	21µM	.	.	16µM
CC1CN(C(=O)N2CCC(C(=O)NC3CCCCCC3)CC2)c2cc(Cl)ccc2O1 (stereo not drawn)	.	?	18µM	.	/	15µM
C=CCn1c(=O)/c(=C/c2ccc(Cl)cc2)s/c1=C(/C#N)c1nnc2n1CCCCC2	.	.	?	.	-72	?
N#Cc1ccc(Cl)cc1NC(=O)CSc1cccc[n+]1[O-]	.	.	23µM	.	.	?
